High-throughput results: PubChem BioAssay, The Scripps Research Institute Molecular Screening Center
M1 antag: blocks human M1 muscarinic receptor; CHO-K1 hM1, Fluo-8 calcium fluorescence, ACh EC80 antagonist; inhibition, % at 3 µM; actives 1.3% (n = 360,000);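 active = percent inhibition above its own plate's cutoff, namely the mean of that plate's compound wells plus 3 SD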;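 note: peak over basal fluorescence ratio during 140 s after agonist addition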
Target sequence (P11229 whole entry, looked up): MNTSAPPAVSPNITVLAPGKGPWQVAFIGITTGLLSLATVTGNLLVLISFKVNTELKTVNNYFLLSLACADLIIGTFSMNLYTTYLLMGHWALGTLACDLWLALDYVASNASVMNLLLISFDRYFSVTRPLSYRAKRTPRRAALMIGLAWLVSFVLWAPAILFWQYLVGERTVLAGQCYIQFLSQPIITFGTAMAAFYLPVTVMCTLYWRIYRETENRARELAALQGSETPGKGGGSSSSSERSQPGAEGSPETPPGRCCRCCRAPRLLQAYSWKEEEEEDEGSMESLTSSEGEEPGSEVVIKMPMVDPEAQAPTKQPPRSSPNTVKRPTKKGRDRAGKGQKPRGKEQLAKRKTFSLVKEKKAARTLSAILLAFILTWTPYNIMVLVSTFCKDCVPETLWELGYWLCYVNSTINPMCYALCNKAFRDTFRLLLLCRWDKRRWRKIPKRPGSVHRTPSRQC
CHRM1 agonist: agonists of human M1 muscarinic receptor. P11229. CHO-K1 hM1, Fluo-8 calcium fluorescence, agonist mode; 0% DMSO, 100% acetylcholine EC100. activation, % at 3 µM. actives 0.33% (n = 360,000). AID 588814;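 active = activation above the run's mean compound activation plus 3 SD, cut at about 16% in these data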;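 note: peak over basal fluorescence ratio within a 140 s kinetic read after compound addition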
CHO-K1 Ca antag: nonselective inhibitor or artifact in parental CHO-K1 cells; actives 0.6% (n = 360,000); inhibition, % at 3 µM; ATP-induced calcium, Fluo-8 fluorescence;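 active = inhibition above a per-plate cutoff, the plate's mean sample inhibition plus 3 SD, cut at about 24% in these data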
M1 ag parental: M1 agonist counterscreen hit in parental CHO-K1 cells; activation, % at 3 µM; actives 0.48% (n = 360,000); Fluo-8 calcium fluorescence; scaled to maximal ATP response, vehicle zero; in the data active = activation above about 15%;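 note: untransfected CHO-K1 host cells lacking M1 receptor as counterscreen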
M1 PAM parental: nonselective activator or artifact in parental CHO-K1 calcium assay; ATP EC20, Fluo-8 calcium fluorescence; 0% at ATP EC20, 100% at ATP max; activation, % at 3 µM; actives 0.02% (n = 360,000); AID 602247;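 active = activation above the run cutoff, the mean activation of all test compounds plus 3 SD, cut at about 40% in these data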;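 note: peak over basal fluorescence ratio in a 140 s read after ATP addition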
CHRM1 PAM: human CHRM1 positive allosteric modulation; AID 588819; actives 0.088% (n = 360,000); CHO-K1 hM1, Fluo-8 calcium fluorescence, ACh EC20; 0% = ACh EC20, 100% = maximal ACh; P11229; activation, % at 3 µM; in the data active = activation above about 19%, passing the limit was not always enough
Hits are given with their value; - = inactive. Rows were chosen to be rich in hits. Some 2.4% of all compounds tested hit in one or more screens of this group.

SMILES	M1 antag	CHRM1 agonist	CHO-K1 Ca antag	M1 ag parental	M1 PAM parental	CHRM1 PAM
COc1cc(/C=N/NC(=O)c2ccccn2)ccc1OC(=O)c1ccccc1Br	-	-	27	-	-	-
COc1ccccc1N(CC(=O)NCCN1CCOCC1)S(=O)(=O)c1ccccc1	-	-	-	-	-	-
CC(=O)NNC(=O)c1sc(=S)n(C)c1C	-	-	-	19	-	-
CN1C(=O)N(CC(=O)Nc2ccc3c(c2)OCO3)C(=O)C12CCCCC2	-	-	-	-	-	-
O=S(=O)(c1ccccc1)N1CCN(S(=O)(=O)c2ccccc2)C1	-	-	-	-	-	-
Cc1ccc2nc(SCc3nc4c(cnn4-c4ccccc4)c(=O)[nH]3)[nH]c2c1	-	-	26.9	-	-	-
Cn1nc(C(C)(C)C)cc1C(=O)NCc1cc(F)cc2c1OCOC2	40.9	-	30.7	15.3	-	-
CCN(Cc1ccccc1)C(=O)c1nn(-c2ccc(OC)cc2)c(=O)c2c1c1ccccc1n2C	23	-	-	-	-	-
Cc1[nH]c(=S)[nH]c(=O)c1Cc1c(O)ccc2ccccc12	-	35	-	-	-	27
CC(C)CCNC(=O)CN(Cc1ccccc1)C(=O)CCC(=O)Nc1ccccn1	-	-	-	-	-	-
O=C(COc1ccc(Cl)cc1Cl)NNC(=S)NC(=O)c1ccco1	-	-	-	-	-	-
CCCN(CCC)CCCNC(=O)C1CCC(CNS(=O)(=O)c2cccc3nsnc23)CC1 (configuration not stated)	51	-	-	-	-	-
O=C(COc1ccccc1Cl)N1CCNC1=O	-	-	-	-	-	-
O=C(CN1C(=O)C(c2ccc(F)cc2)=NC12CCCC2)Nc1ccc(F)cc1	-	-	36.2	-	-	-
